# In publication PMC4336329 (PLoS ONE, 2015):
# Screen size: about 310,000 compounds; about 14,000 (4.5%) showed an effect of 50% or more. Effects have a minus sign here. Many of the other results were omitted from the sample, so strong results are more common in it than they were.
# Target: human ether-à-go-go-related gene (hERG) potassium channel (human, UniProt Q12809)
# Test: primary screen, population patch clamp on CHO cells stably expressing hERG; higher = less effect of the substance
# 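Also: peak tail current of the secondary pulse compared with the same well before compound.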
# human ether-à-go-go-related gene (hERG) potassium channel, sequence (Q12809 whole entry, looked up): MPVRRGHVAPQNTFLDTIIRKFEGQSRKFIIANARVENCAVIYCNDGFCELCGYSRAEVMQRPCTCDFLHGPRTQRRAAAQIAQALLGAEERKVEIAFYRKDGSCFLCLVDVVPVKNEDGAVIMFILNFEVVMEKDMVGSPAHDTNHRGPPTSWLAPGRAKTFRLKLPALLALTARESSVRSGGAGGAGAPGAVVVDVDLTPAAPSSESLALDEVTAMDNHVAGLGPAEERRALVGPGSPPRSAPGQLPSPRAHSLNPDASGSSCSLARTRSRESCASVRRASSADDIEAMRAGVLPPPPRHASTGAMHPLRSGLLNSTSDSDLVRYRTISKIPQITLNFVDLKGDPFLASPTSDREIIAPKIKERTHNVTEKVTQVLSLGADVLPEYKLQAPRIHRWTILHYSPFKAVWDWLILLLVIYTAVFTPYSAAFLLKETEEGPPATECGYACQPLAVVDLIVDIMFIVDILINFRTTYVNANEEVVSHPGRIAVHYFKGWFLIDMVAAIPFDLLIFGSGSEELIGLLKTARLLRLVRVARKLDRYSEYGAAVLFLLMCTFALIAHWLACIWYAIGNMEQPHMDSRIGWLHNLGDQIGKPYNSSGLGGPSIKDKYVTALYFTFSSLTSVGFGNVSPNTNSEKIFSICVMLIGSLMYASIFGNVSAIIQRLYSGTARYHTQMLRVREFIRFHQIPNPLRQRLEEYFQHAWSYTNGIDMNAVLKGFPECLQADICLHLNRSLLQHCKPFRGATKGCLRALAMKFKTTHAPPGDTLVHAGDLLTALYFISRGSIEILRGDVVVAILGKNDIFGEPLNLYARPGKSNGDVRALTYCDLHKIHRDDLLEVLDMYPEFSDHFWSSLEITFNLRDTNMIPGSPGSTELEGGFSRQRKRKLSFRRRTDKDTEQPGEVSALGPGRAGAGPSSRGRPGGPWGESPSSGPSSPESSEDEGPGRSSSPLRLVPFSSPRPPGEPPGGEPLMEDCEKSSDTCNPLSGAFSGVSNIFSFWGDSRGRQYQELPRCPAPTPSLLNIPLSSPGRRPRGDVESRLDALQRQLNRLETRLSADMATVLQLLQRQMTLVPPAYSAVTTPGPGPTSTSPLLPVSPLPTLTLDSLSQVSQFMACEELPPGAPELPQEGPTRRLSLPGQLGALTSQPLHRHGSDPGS
row,SMILES,"hERG current change (%, negative = inhibition) at 10uM"
1,CC(C)CCN1CCN(Cc2cc3ccccc3[nH]2)CC1CCO (stereo not drawn),-22.4%
2,O=C(Nc1cc(S(=O)(=O)N2CCOCC2)ccc1N1CCOCC1)c1cn2ccccc2n1,-52.3%
3,COc1ccc(C2c3ccc4ccccc4c3Oc3ncn4nc(Cc5ccccc5)nc4c32)cc1OC (stereo not drawn),13.2%
4,COC(=O)N1CCN(c2ccc(Cl)c(Cl)c2)CC1,-1.86%
5,COc1cc(C(=O)O)cc(Br)c1OC1CCCC1,20.6%
6,O=C(NCC(=O)N1CC=C(c2ccccc2)CC1)c1ccco1,-78.4%
7,Cc1ccc(N2C(=O)CC(Cc3cccc(C)c3)C2=O)cc1 (stereo not drawn),9.39%
8,C/C(=N\NC(=O)c1cc(-c2ccc(Br)s2)[nH]n1)c1ccncc1,11.1%
9,CCOC(=O)c1c(CN2CCCCC2)n(C)c2cc(Br)c(O)cc12,-68.2%
10,CCCOc1ccccc1N/C(=N/c1nc(C)cc(C)n1)NC(=O)Nc1ccc(Cl)cc1,-1.32%
11,O=C(CCNC(=O)c1ccc([N+](=O)[O-])cc1)Nc1cccc(S(=O)(=O)N2CCOCC2)c1,-31.7%
12,CCCNC(=O)C1CCN(S(=O)(=O)c2ccc(Br)cc2)CC1,-1.78%
13,O=C(c1ccc2ccccc2n1)N1CCN(c2ccccc2Cl)CC1,-64.8%
14,Cc1ccc(CNCC(O)(c2ccccc2)c2ccc(F)cc2)cc1 (stereo not drawn),-45.6%
15,CCc1ccc(NC(=O)C2CCN(S(=O)(=O)c3cnc[nH]3)CC2)cc1,9.27%
16,CCOC(=O)C1CCN(C(=O)CCNS(=O)(=O)c2ccc3c(c2)CCN3C(=O)CC)CC1,7.82%
17,COc1ccc2nc(C)cc(Nc3ccc(N4CCN(C)CC4)cc3)c2c1,-1.75%
18,COc1ccc(S(=O)(=O)N2CCN(CC(=O)NC3CCCC3)CC2)cc1,0.823%
19,COc1ccc(-c2nn(-c3ccccc3)cc2/C=N/N2C(=O)CSC2=S)cc1,-6.34%
20,COc1ccccc1C(=O)N/N=C/C(C)=C/c1ccccc1,-73.8%
21,COc1ccc(-c2nc(S(=O)(=O)c3ccc(C)cc3)c(N3CCCC3)o2)cc1,17.2%

row,SMILES,"hERG current change (%, negative = inhibition) at 10uM"
1,Clc1ccc(C2=CSC3=NCCN23)c(Cl)c1.[Br-],-59.4%
2,O=C(CSc1nnc2scc(-c3ccccc3)n12)Nc1nsc(-c2ccccc2)n1,-40.1%
3,COc1ccc(NC(=O)c2cn3c(nc4ccccc43)c(C#N)c2C)cc1,3.29%
4,O=C(NN1CCOCC1)c1cc(-c2ccc(Cl)c(Cl)c2)nc2ccccc12,10.8%
5,CC(=O)C[C@H]1c2cc(C(F)(F)F)ccc2S(=O)(=O)N1C1CCCC1,-12.1%
6,CC(=O)Nc1c2c(nn1-c1cccc(Cl)c1)CS(=O)(=O)C2,-16.8%
7,COc1ccc(C(=O)OCC(=O)Nc2c(C)n(C)n(-c3ccccc3)c2=O)cc1OC,16.5%
8,CCOc1ccc(C2CC(c3ccc(CC)cc3)Nc3nc(N)nn32)cc1 (stereo not drawn),1.96%
9,CCOc1ccccc1CN1CCCC(CNC(=O)Cc2ccc(OC)cc2)C1 (stereo not drawn),-22.1%
10,COc1cccc(CNc2ncc(-c3ccccc3)n2C)c1,-35.6%
11,Cc1ccc([N+](=O)[O-])cc1S(=O)(=O)Nc1ccccn1,9.5%
12,CCOc1ccc(C2(C#N)CC[N+](C)(C)CC2)cc1.[Br-],2.83%
13,CC(=O)c1ccc(N(C(=O)CNC(=O)c2ccco2)C(C(=O)NC2CCCC2)c2ccncc2)cc1 (stereo not drawn),20.3%
14,O=C(CN(Cc1ccco1)C(=O)CNS(=O)(=O)c1ccc(F)cc1)NCc1ccco1,-8.87%
15,Br.CCN(CC)CCn1c(=N)n(CC(=O)c2ccc(Br)s2)c2ccccc21,-76.9%
16,O=C(c1ccc(Cl)cc1)N1CCN(c2cccc3[nH]ccc23)CC1,3.68%
17,O=C(NCc1ccccc1Cl)C(=O)NCC1OCCN1S(=O)(=O)c1cccs1 (stereo not drawn),-15%
18,O=C(CSc1nc2ccccc2c(=O)n1CCCO)NCc1ccccc1,-41.5%
19,CCN(CCCNC(=O)Cn1ncc2c([nH]c3ccc(C)cc32)c1=O)Cc1ccccc1,-58.5%
20,COc1ccccc1N1CCN(C(=O)CCSCc2ccccc2F)CC1,4.41%
21,Nc1ccc(N=Nc2ccccc2O)c(N)c1,10.9%

row,SMILES,"hERG current change (%, negative = inhibition) at 10uM"
1,Cc1ccc(C)c(S(=O)(=O)NCc2ccc(C(=O)N3CCN(c4ccccc4)CC3)cc2)c1,-3.21%
2,COc1ccc(C(=O)c2oc3ccccc3c2NC(C)=O)cc1,0.829%
3,COc1ccc([N+](=O)[O-])cc1NC1CCN(C(=O)c2cccs2)CC1,-85.7%
4,CC1CCCCC1NC(=O)COC(=O)/C=C/c1ccco1 (stereo not drawn),-1.9%
5,COc1ccc(C2SCC(=O)N2CCc2ccc(OC)c(OC)c2)cc1 (stereo not drawn),-31.3%
6,COc1ccc(/C=C2\SC(=S)N(NS(=O)(=O)c3ccccc3)C2=O)c(OC)c1,-33.1%
7,Cc1nn(S(=O)(=O)c2ccc(Cl)cc2)c(C)c1S(=O)(=O)N1CCOCC1,20.9%
8,Cc1ccc(CNC(=O)C2CCN(S(=O)(=O)c3ccc(Br)s3)CC2)cc1,3.77%
9,CCOc1cccc(CN2CCCC(CCC(=O)NCc3ccccc3F)C2)c1O (stereo not drawn),-65%
10,Cc1nc(Nc2ccc(S(N)(=O)=O)cc2)sc1-c1ccccc1,12.9%
11,COCC(C)NS(=O)(=O)c1ccccc1 (stereo not drawn),12.7%
12,CC(NC(=O)/C=C/c1ccccc1[N+](=O)[O-])C1CC2CCC1C2 (stereo not drawn),8.42%
13,CSCC(=O)N1CCCC(N2CCN(c3cccc(C(F)(F)F)c3)CC2)C1 (stereo not drawn),-48.1%
14,O=C(C1COc2ccccc2O1)N1CCN(c2nc3ccccc3s2)CC1 (stereo not drawn),-27.9%
15,CC1CCN(c2nc3ccccc3n2CC(=O)c2ccccc2)CC1,56%
16,CCOc1cc(CNc2ccc3[nH]c(=O)[nH]c3c2)ccc1OCC(=O)NC(C)(C)C,12.4%
17,Cc1cccc(Cn2c(N3CCCCC3C)nc3c2c(=O)[nH]c(=O)n3C)c1 (stereo not drawn),-57%
18,C=CCN1C=C2C(=O)C(C)(OC(=O)C3CCCC3)C(=O)C=C2C=C1c1ccsc1 (stereo not drawn),-19.4%
19,CCOC(=O)c1c(C)sc2c1N(C(=O)CCl)c1cc(Cl)ccc1S2,-3.3%
20,O=C1CC2(CCN(C(=O)c3ccccc3Br)CC2)Oc2ccccc21,-76.9%
21,COc1ccc(CNC(=O)C[C@H]2C(=O)N(C3CCCCC3)C[C@@H]2Cc2ccccc2)cc1,-5.71%

row,SMILES,"hERG current change (%, negative = inhibition) at 10uM"
1,COc1ccc(N(CC(=O)NCCOc2ccccc2)S(=O)(=O)c2ccc(C)cc2)cc1,-54.8%
2,CN(C)CCOc1ccccc1C(C)(C)C.O=C(O)C(=O)O,5.47%
3,CCOC(=O)c1c(C)nsc1NCc1ccccc1,5.94%
4,O=C1CCN(Cc2ccc([N+](=O)[O-])cc2)CCN1[C@H](CO)c1ccccc1,-37.4%
5,Nc1cc(=O)nc(SCC(=O)Nc2cccc3ccccc23)n1CCc1ccccc1,-7.07%
6,Cl.Nc1nc(N2CCN(c3ccccn3)CC2)nc2ccccc12,-68.4%
7,COc1ccc(/C=C2\SC(=O)N(CC(=O)Nc3ccccc3O)C2=O)cc1OC,9.72%
8,O=C(Cc1ccc(-n2c(=O)c3ccccc3n(Cc3ccc(F)cc3)c2=O)cc1)NCC1CCCO1 (stereo not drawn),-19.6%
9,COc1ccccc1C(=O)Nc1ccnn1C1CCN(C(=O)C(C)(C)C)CC1,-50.4%
10,CCOC(=O)COn1c(=O)c(-c2ccc(OC)cc2)[n+]([O-])c2ccccc21,-1.13%
11,O=S(=O)(Cc1cc(-c2ccccc2)no1)c1ccccc1,-2.75%
12,CCOc1ccc(C(=O)N2CCN(CCc3ccccc3)CC2)cc1OCC,-78.8%
13,CN(C)S(=O)(=O)c1cccc(NC(=O)Cn2cnc3ccccc3c2=O)c1,8.28%
14,CCN1CCN(CC(O)COC(c2ccccc2)c2ccccc2)CC1 (stereo not drawn),-17.1%
15,Cc1cccc(C)c1NC(=O)COC(=O)c1ccc2c(c1)OCO2,-4.84%
16,COC(=O)c1ccc(N2CCc3ccccc32)c([N+](=O)[O-])c1,10.5%
17,O=C(c1ccccc1CCc1ccccc1)N1CCCC1,9.12%
18,Br.CCCCCCCCCCn1ccc(=N)cc1,-72.9%
